High-throughput results: PubChem BioAssay, several laboratories
In the library only some 2.3% were active in any assay of this set; here they are far more common.
m5-HT2A agonist – agonists of mouse serotonin 5-HT2A receptor (HTR2A) | 0.66% of 360,000 active | CHO-K1 mHTR2A beta-arrestin complementation, luminescence; percent of 30 µM serotonin response | activation, % at 7.6 µM | P35363;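 active = activation above a run cutoff, the mean activation of all tested compounds plus 3 SD, cut at about 14% in these data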
Granule exo inh – blocks lytic granule exocytosis; TALL-104 LAMP-1 surface exposure, flow cytometry; cells stimulated with thapsigargin and PMA; inhibition, % at 10 µM; 0.66% of 360,000 active; AID 651702;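 active = inhibition above about 55%, limit read from the data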
ABHD5 PLIN5 PPI – blocks binding of human ABHD5 to perilipin-5. inhibition, % at 4 µM. Split G. princeps luciferase complementation, luminescence, 4 h. 0.78% of 360,000 active. AID 602281;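 active = inhibition above the mean inhibition across every tested compound plus 3 SD, cut at about 22% in these data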
NTR1 ag – agonists of human neurotensin receptor NTR1 | P30989 | NTR1-U2OS beta-arrestin-GFP spot imaging, agonist mode | activation, % at 20 µM | 0.17% of 330,000 active | AID 493036;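 active = activation at or above 40% of the spot to cytoplasm intensity ratio, with at least 20 cells analyzed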
Target sequence (P30989 whole entry, looked up): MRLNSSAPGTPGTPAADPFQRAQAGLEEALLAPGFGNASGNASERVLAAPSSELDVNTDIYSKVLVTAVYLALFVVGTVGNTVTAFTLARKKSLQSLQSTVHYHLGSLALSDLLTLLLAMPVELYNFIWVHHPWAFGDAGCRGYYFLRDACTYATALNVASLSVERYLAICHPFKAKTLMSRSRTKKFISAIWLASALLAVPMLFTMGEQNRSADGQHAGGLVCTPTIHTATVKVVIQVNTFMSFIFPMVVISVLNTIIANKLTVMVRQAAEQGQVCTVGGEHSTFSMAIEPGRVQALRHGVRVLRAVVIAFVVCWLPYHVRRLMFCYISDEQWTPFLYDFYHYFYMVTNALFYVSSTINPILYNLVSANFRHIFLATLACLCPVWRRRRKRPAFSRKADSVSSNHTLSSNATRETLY
Beta2AR agonist – agonists of human beta-2 adrenergic receptor inducing internalization | P07550 | 0.43% of 340,000 active | response, % (concentration not given with the values) | Am2.2-beta2AR cells, FAP receptor internalization, flow cytometry;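 active = response above a set limit, near 3 SD of response in nonfluorescent compounds, cut at about 42% in these data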
B2AR ag CP1 – agonists of human beta-2 adrenergic receptor | AID 540358 | 25% of 1,100 active | percent response (surface receptor), % at 10 µM | shares compounds with Beta2AR agonist | Am2.2-beta2AR cells, FAP surface receptor, flow cytometry; hits give low values;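 active = surface receptor percent response at or below 58%, roughly 3 SD from nonfluorescent compounds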
B2AR FAP counter – counter-screen for beta-2AR agonists: fluorescence in Am2.2 cells; FAP fluorogen flow cytometry, fluorescence counterscreen; hits give low values; calls only at 10 µM; AID 588765; 1,100 tested, under 10 active; shares compounds with Beta2AR agonist;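 active = percent response below a set limit in fluorescence channel 1 and below 50% in channel 8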
A number is an active result; . = inactive; / = no result given; ! = not confirmed by another sample.

SMILES	m5-HT2A agonist	Granule exo inh	ABHD5 PLIN5 PPI	NTR1 ag	Beta2AR agonist	B2AR ag CP1	B2AR FAP counter
CC(=O)c1cccc(NC(=O)COc2ccc(S(=O)(=O)N3CCCCC3)cc2)c1	.	.	.	.	.	.	.
CSc1ccc2c(c1)C(N1CCN(C)CC1)Cc1ccccc1S2 (stereo not drawn)	.	.	.	.	61!	.	.
CN(C(=O)CSc1nc(-c2ccc(C(C)(C)C)cc2)c(C#N)c(=O)[nH]1)C1CCCCC1	.	.	.	.	.	.	.
CC(C)N(C(=S)Nc1cccnc1)c1ccccc1	.	.	.	.	.	/	/
CC(=O)Nc1ccc(NC(=O)COc2ccc(S(=O)(=O)N3CCCC3)cc2C)cc1	.	.	.	.	.	/	/
CN(C)S(=O)(=O)c1cccc(NC(=O)c2ccc(N3CCOCC3)c([N+](=O)[O-])c2)c1	.	.	.	.	45	53	.
CCn1c2ccccc2c2cc(CNCc3ccc(OC)cc3OC)ccc21	.	.	.	.	51	.	.
Cc1cc(C)n(C(=O)CCCCCCCC(=O)n2nc(C)cc2C)n1	.	.	.	.	.	/	/
COc1ccc(C2/C=C\CN(C(=O)c3ccc(C)cc3)CC(=O)N2Cc2ccc(F)cc2)cc1 (stereo not drawn)	.	.	.	.	.	.	.
Cc1cc(C)c2c(=O)n(CC(=O)NCCCN3CCN(c4ccccc4F)CC3)sc2n1	/	/	/	.	/	/	/
COCCc1ncc(CN2CCC(C(=O)Nc3ccc(-n4cccn4)cc3)CC2)cn1	.	.	.	.	50	30	.
O=C(c1ccc(-c2ccccc2)cc1)c1ccc([N+](=O)[O-])cc1	/	/	/	.	/	/	/
O=C(CCNc1n[nH]c(=O)[nH]c1=O)N/N=C/c1ccc(C(F)(F)F)cc1	.	.	.	.	.	/	/
CC(Oc1ccc(Cl)cc1Cl)c1nc(-c2ccc(NC(=O)c3ccco3)cc2)no1 (stereo not drawn)	.	.	.	.	66	.	.
O=C(COc1ccc(S(=O)(=O)N2CCCCC2)cc1)Nc1ccccc1F	.	.	.	.	.	.	.
Cc1cccc(CN2CCN(C3CN(Cc4cn(Cc5ccccc5C(F)(F)F)nn4)S(=O)(=O)C3)CC2)c1 (stereo not drawn)	.	.	.	/	/	/	/
CC(C)(NC(=O)NC(CO)c1ccccc1)c1cccc(C(C)(C)NC(=O)NC(CO)c2ccccc2)c1 (stereo not drawn)	.	.	.	.	.	.	.
COc1ccc(CC(=O)Nc2cccc(-c3nnc(-c4ccc(C)cc4)o3)c2)cc1OC	.	88.2	.	.	49.5	.	.
O=C1CC(c2cc(Br)ccc2F)c2cc3c(cc2N1)CCC3 (stereo not drawn)	.	.	.	.	56	.	.
CC1=C(C(=O)Nc2ccc(C(=O)N3CCN(c4ccccc4F)CC3)cc2)SCCO1	.	.	.	.	73	21	.
CCOC(=O)CSc1ccc(-c2nc3ccccc3[nH]2)cn1	.	.	.	.	45.5	.	.
CCOC(=O)c1c(N)n(-c2ccc(N)cc2)c2nc3ccccc3nc12	.	.	.	.	.	/	/
COc1ccc(N(C(=O)c2cccc([N+](=O)[O-])c2)S(=O)(=O)c2ccc3c(c2)n(C)c(=O)n3C)cc1	.	.	.	.	54	.	.
CCn1c(N2CCN(S(=O)(=O)c3ccccc3C(F)(F)F)CC2)nc2ccccc21	.	.	.	.	.	/	/
COc1ccc(-c2coc3cc(OC(C)=O)ccc3c2=S)cc1	.	.	.	/	.	/	/
SMILES	m5-HT2A agonist	Granule exo inh	ABHD5 PLIN5 PPI	NTR1 ag	Beta2AR agonist	B2AR ag CP1	B2AR FAP counter
Cn1c(=S)c2[nH]c(SCCN3CCCC3)nc2n(C)c1=O	.	.	.	.	.	.	.
O=C(OCc1nc2ccccc2s1)c1ccc(Br)o1	.	.	.	.	.	/	/
COc1ccc(CC(=O)Nc2ccc(-c3nnc(-c4ccccc4)o3)cc2)cc1OC	.	.	.	.	.	/	/
O=S(=O)(Nc1cccc(-c2cn3cccnc3n2)c1)c1ccc(-c2ccccc2)cc1	.	.	.	.	110	12	.
CCN(CC)S(=O)(=O)c1ccc(N2CCCC2)c(NC(=O)C2=NN(c3ccccc3)C(=O)CC2)c1	.	.	.	.	47	.	.
Cc1nn(Cc2ccccc2)c(N)c1-c1ccccc1	.	.	.	.	50	.	.
O=[N+]([O-])c1cccc(S(=O)(=O)NC2CC3CCC2C3)c1 (stereo not drawn)	.	.	.	.	.	/	/
CC(C)=CCC(C)(C)C1OCCN1C(=O)c1ccccc1 (stereo not drawn)	.	.	.	.	61.7	21.6	.
CC1CCN(C(=O)COC(=O)c2ccccc2C(=O)c2ccccc2)CC1	.	.	.	.	.	.	.
CCC1(c2ccccc2)NC(=O)N(CC(=O)N(C)Cc2c(F)cccc2Cl)C1=O (stereo not drawn)	.	.	.	.	82	.	.
OCC[C@@H]1C[C@@H](O)[C@H](O)[C@@]2(CCCCO2)O1	.	.	.	.	.	/	/
Cn1c(=S)c2[nH]c(SCCN)nc2n(C)c1=O	.	.	.	/	.	/	/
CCOc1cccc(C(=O)Nc2ccc3oc(-c4cccnc4)nc3c2)c1	.	.	.	.	.	.	.
CC1=NN(C(N)=S)C(=O)C1N=Nc1ccc(F)cc1 (stereo not drawn)	.	.	.	.	.	49	.
Cc1ccc(NC(=O)c2ccc(N3CCOCC3)c([N+](=O)[O-])c2)cc1S(=O)(=O)N1CCOCC1	.	.	.	.	49	20	.
Cc1cc(C(=O)Nc2cccc3ccccc23)c(C)o1	.	.	.	.	.	/	/
CCCn1c(N)c(C(=O)COc2ccc(Br)cc2F)c(=O)n(C)c1=O	.	.	.	.	.	/	/
COc1ccc(NC(=O)COc2ccc(S(=O)(=O)N3CCOCC3)cc2C)cc1OC	.	.	.	.	.	.	.
O=C(Nc1ccc(N2CCN(C(=O)c3ccccc3)CC2)c(Cl)c1)c1ccco1	.	.	.	.	.	/	/
COc1ccc(Br)c(Cn2c(C)c(C(=O)NCc3ccccc3C(F)(F)F)sc2=O)c1	.	.	.	/	/	/	/
CC(NC(=O)Nc1ccc(F)cc1F)c1ccncc1 (stereo not drawn)	.	.	.	.	.	/	/
COc1ccc(NC(=O)COC(=O)CNC(=O)c2cc(OC)c(OC)c(OC)c2)cc1	.	.	.	.	.	/	/
COc1ccc(Cl)cc1-c1cc(C(=O)NCc2ccc(F)cc2)[nH]n1	.	.	.	/	/	/	/
C[C@H](NCCc1ccc(O)cc1)[C@H](O)c1ccc(O)cc1	.	.	.	.	.	.	.
NC(=O)CC(NC(=O)c1cccc(Br)c1)c1ccc(N2CCN(c3ccccn3)CC2)c([N+](=O)[O-])c1 (stereo not drawn)	.	.	.	.	97	14	.
